This is an account of results in PMC7862700, “An all-to-all approach to the identification of sequence-specific readers for epigenetic DNA modifications on cytosine”.

Experiment in all cases: DAPPL (digital affinity profiling via proximity ligation, sequencing); 10 mM Tris-HCl pH 7.5, 50 mM NaCl, 1 mM DTT, 4% glycerol, room temperature, 30 min; GST-TFs on glutathione beads, 16-mer random dsDNA library, 0.1% formaldehyde crosslink after washing; high values mean tight binding
One assay addresses T1, FEV (Homo sapiens, UniProt Q99581 1-238).
T1 sequence: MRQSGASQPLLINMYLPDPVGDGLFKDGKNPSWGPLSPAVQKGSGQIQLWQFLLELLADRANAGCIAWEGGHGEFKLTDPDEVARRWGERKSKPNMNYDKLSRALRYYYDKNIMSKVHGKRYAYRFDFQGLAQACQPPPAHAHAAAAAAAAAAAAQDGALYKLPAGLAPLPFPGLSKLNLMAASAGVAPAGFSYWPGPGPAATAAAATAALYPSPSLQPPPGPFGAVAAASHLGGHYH
As to conditions: protein: recombinant; tags: N-terminal GST; dsDNA, one strand shown. In outline: (§1)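 Human transcription factors were made in yeast as GST fusions, captured on glutathione beads and barcoded with DNA. With a tag-only sample included, the pool was incubated with 200 nmole of a random double-stranded 16-mer DNA library in Tris/NaCl/DTT/glycerol buffer at room temperature for 30 min, then crosslinked with 0.1% formaldehyde after washing, ligated by proximity, amplified and sequenced. For binding signal, each hexamer's read frequency for a factor is divided by its frequency for the tag-only sample.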

In the next assay the target is ETV5 (Homo sapiens, UniProt P41161 1-510). As to conditions: protein: recombinant; tags: N-terminal GST; dsDNA, one strand shown. In outline: as §1
The target of another assay is HSF1 (Homo sapiens, UniProt Q00613 1-529). As to conditions: protein: recombinant; tags: N-terminal GST; chain copies: 3; dsDNA, one strand shown. An outline of the steps: as §1
Another assay addresses T2, SPIC (Homo sapiens, UniProt Q8N5J4 1-248).
T2 sequence: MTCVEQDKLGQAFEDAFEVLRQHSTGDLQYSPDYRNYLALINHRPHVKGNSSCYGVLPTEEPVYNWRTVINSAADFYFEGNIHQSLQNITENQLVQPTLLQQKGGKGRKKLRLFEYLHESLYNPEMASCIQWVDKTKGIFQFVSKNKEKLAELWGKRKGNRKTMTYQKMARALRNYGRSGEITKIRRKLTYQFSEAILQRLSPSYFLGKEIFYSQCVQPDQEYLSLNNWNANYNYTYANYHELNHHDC
The settings on record: protein: recombinant; tags: N-terminal GST; dsDNA, one strand shown. An outline of the steps:
as §1

In another assay the target is ELF4 (Homo sapiens, UniProt Q99607 1-663). The settings on record: protein: recombinant; tags: N-terminal GST; dsDNA, one strand shown. In outline:
as §1

A further assay deals with T3, ELK4 (Homo sapiens, UniProt P28324-2 1-405).
T3 sequence: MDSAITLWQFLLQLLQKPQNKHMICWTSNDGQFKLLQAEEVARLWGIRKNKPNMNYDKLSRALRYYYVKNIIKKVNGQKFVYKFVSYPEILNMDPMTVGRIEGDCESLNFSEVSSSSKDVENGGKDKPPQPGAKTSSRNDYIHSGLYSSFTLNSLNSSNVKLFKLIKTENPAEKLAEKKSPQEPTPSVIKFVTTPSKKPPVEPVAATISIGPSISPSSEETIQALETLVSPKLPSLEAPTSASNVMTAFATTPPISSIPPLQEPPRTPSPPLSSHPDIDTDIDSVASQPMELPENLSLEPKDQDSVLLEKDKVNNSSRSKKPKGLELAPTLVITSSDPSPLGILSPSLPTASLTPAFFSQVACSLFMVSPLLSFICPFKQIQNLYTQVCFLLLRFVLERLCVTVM
The settings on record: protein: recombinant; tags: N-terminal GST; dsDNA, one strand shown. In outline:
as §1

The next assay addresses T4, ETV2 (Homo sapiens, UniProt O00321 1-342).
T4 sequence: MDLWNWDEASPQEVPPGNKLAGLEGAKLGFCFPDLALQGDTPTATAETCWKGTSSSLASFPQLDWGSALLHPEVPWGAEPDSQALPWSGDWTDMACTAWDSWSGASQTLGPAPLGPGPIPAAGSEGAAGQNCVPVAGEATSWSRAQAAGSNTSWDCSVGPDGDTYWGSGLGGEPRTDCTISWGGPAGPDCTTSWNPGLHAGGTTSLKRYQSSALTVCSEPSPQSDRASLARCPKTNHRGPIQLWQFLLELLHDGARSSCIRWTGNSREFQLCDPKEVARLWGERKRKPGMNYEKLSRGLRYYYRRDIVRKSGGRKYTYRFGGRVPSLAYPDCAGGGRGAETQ
As to conditions: protein: recombinant; tags: N-terminal GST; dsDNA, one strand shown. In outline: as §1

Another assay concerns the target T5, ELF3 (Homo sapiens, UniProt P78545 1-371).
T5 sequence: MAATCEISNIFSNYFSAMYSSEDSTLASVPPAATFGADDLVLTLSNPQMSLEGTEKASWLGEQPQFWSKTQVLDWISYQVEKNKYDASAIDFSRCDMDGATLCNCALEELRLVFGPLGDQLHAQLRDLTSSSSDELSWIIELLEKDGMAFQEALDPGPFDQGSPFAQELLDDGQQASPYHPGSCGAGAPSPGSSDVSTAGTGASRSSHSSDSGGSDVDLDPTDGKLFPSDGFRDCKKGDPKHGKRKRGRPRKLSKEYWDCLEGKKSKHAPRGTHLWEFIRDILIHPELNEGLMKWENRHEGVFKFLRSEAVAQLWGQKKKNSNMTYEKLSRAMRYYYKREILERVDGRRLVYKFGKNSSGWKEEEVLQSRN
The settings on record: protein: recombinant; tags: N-terminal GST; dsDNA, one strand shown. In outline:
as §1

Another assay has as its target CRX (Homo sapiens, UniProt O43186 1-299). As to conditions: protein: recombinant; tags: N-terminal GST; dsDNA, one strand shown. In outline:
as §1

The target in another assay is ETV1 (Homo sapiens, UniProt P50549 1-477). As to conditions: protein: recombinant; tags: N-terminal GST; dsDNA, one strand shown. In outline:
as §1

The target of a further assay is T6, ERF (Homo sapiens, UniProt P50548 1-548).
T6 sequence: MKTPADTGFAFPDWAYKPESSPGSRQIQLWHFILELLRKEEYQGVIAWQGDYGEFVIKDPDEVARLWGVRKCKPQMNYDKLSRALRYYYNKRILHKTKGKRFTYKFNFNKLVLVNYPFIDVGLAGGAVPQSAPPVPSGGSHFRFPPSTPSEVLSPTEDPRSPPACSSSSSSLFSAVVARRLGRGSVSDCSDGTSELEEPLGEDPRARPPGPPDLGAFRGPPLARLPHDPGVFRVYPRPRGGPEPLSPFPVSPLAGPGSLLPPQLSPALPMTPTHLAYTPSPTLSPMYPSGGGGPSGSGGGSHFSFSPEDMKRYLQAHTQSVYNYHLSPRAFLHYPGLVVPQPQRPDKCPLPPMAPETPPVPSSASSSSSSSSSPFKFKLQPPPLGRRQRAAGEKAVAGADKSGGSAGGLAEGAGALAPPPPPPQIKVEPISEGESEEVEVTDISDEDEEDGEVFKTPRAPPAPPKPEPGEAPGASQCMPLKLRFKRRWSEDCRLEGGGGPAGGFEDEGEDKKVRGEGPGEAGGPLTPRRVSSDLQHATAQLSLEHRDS
As to conditions: protein: recombinant; tags: N-terminal GST; dsDNA, one strand shown. In outline: as §1

The next assay has as its target T7, ETV3L (Homo sapiens, UniProt Q6ZN32 1-361).
T7 sequence: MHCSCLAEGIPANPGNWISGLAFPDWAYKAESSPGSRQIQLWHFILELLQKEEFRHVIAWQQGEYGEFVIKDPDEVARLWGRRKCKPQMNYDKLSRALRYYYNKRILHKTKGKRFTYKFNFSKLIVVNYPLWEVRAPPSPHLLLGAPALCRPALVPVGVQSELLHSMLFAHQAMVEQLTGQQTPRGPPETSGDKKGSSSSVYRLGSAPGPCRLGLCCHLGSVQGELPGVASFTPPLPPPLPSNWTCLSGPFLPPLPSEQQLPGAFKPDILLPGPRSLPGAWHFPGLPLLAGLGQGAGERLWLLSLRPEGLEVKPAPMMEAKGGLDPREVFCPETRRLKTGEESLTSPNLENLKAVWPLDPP
As to conditions: protein: recombinant; tags: N-terminal GST; dsDNA, one strand shown. In outline: as §1

A further assay has as its target T8, ETS2 (Homo sapiens, UniProt P15036 1-469).
T8 sequence: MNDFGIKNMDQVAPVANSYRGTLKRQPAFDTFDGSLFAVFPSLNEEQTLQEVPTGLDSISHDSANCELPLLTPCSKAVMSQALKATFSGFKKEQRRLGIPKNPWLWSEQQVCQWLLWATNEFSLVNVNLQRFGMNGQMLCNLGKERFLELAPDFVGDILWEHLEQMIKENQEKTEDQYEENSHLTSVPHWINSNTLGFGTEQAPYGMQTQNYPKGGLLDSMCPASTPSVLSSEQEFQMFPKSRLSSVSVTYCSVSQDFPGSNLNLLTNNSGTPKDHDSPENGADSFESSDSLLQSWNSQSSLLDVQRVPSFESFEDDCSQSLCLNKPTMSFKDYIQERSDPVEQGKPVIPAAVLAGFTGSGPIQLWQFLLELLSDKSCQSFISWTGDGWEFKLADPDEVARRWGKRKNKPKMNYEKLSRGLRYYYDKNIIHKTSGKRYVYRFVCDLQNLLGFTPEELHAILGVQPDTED
The settings on record: protein: recombinant; tags: N-terminal GST; dsDNA, one strand shown. In outline: as §1

For a further assay, the target named is T9, SPDEF (Homo sapiens, UniProt O95238 1-335).
T9 sequence: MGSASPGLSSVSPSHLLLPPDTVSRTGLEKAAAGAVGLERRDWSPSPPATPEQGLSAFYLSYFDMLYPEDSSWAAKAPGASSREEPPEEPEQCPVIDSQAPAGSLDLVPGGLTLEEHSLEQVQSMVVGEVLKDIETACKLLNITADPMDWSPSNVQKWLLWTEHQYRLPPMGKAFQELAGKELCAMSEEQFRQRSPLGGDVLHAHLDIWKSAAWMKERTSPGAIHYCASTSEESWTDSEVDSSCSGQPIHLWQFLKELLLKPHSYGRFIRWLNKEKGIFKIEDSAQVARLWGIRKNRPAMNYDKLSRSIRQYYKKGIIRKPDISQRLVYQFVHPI
The settings on record: protein: recombinant; tags: N-terminal GST; dsDNA, one strand shown. In outline: as §1

A further assay deals with T10, ETV7 (Homo sapiens, UniProt Q9Y603 1-341).
T10 sequence: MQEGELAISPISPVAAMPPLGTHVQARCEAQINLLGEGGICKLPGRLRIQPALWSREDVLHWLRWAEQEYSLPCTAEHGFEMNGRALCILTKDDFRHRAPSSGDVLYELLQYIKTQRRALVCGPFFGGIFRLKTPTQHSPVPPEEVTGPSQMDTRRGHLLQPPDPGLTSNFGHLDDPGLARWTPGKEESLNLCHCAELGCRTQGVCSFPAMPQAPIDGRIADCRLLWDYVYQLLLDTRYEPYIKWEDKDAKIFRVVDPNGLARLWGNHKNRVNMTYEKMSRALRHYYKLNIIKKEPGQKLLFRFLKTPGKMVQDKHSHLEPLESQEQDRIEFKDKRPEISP
As to conditions: protein: recombinant; tags: N-terminal GST; dsDNA, one strand shown. An outline of the steps:
as §1

A further assay deals with T11, ELF5 (Homo sapiens, UniProt Q9UKW6-2 1-255).
T11 sequence: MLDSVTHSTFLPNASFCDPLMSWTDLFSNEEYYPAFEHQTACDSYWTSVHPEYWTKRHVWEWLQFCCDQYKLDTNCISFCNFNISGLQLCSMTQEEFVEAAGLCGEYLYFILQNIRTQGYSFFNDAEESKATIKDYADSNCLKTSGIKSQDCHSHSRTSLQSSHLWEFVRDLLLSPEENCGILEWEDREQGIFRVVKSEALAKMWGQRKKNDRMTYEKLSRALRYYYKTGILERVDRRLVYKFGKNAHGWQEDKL
As to conditions: protein: recombinant; tags: N-terminal GST; dsDNA, one strand shown. In outline: as §1

For another assay, the target named is T12, ETV3 (Homo sapiens, UniProt P41162-2 1-143).
T12 sequence: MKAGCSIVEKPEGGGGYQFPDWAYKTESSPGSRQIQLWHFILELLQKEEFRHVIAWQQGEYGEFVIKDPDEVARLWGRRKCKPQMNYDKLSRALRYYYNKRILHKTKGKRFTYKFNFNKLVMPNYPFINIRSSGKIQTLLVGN
The settings on record: protein: recombinant; tags: N-terminal GST; dsDNA, one strand shown. In outline:
as §1

For another assay, the target named is ETV6 (Homo sapiens, UniProt P41212 1-452). The settings on record: protein: recombinant; tags: N-terminal GST; dsDNA, one strand shown. An outline of the steps: as §1
Sequence of ETV6 (P41212 whole entry): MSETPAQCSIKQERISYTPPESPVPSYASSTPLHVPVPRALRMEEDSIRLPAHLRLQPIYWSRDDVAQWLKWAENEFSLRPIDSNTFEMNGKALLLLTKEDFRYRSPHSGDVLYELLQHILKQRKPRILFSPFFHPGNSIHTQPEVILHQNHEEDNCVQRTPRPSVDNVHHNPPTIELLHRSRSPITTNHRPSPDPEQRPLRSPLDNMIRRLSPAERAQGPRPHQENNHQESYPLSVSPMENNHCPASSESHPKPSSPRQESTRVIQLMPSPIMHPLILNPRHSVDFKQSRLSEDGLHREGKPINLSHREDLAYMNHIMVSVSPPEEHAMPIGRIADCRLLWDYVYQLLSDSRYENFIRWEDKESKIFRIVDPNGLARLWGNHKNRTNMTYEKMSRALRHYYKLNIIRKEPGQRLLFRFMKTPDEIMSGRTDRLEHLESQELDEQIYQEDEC

Sequence of CRX (O43186 whole entry): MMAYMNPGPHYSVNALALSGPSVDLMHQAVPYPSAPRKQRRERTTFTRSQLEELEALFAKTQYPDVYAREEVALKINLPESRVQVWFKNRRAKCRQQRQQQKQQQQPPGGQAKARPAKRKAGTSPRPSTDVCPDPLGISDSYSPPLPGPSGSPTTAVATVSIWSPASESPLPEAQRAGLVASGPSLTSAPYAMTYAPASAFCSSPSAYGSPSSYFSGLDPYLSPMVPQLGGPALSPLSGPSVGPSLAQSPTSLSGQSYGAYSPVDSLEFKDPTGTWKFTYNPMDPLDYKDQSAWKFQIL
Sequence of ETV1 (P50549 whole entry): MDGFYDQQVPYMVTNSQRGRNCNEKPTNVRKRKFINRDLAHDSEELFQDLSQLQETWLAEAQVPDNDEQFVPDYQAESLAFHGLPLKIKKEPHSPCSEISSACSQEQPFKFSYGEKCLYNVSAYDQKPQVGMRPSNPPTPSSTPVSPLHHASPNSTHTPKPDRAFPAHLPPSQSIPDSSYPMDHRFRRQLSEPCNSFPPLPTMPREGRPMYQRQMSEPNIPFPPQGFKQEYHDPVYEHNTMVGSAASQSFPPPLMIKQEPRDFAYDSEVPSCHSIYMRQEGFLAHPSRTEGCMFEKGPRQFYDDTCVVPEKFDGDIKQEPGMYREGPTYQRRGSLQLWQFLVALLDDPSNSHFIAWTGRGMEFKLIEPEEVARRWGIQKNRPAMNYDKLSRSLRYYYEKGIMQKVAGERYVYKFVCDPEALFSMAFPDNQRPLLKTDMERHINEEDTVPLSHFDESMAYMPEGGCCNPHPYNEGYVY
Sequence of ELF4 (Q99607 whole entry): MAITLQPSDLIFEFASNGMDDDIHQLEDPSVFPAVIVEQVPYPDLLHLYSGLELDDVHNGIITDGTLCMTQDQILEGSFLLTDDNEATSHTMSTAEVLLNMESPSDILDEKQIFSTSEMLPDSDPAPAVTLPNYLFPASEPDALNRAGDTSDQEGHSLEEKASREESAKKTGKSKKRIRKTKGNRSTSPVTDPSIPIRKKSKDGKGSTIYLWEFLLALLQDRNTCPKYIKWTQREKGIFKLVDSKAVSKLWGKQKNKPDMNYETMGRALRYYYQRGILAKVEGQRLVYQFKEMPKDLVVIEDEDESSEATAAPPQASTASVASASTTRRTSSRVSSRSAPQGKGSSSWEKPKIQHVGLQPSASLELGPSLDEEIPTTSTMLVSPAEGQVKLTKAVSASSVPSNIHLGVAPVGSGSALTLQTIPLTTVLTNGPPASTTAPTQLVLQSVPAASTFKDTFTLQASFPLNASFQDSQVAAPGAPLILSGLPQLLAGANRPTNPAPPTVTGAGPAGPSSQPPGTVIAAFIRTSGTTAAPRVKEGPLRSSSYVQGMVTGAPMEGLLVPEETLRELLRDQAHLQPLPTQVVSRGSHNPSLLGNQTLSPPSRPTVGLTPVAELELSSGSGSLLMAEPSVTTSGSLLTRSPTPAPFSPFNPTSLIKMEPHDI
Sequence of HSF1 (Q00613 whole entry): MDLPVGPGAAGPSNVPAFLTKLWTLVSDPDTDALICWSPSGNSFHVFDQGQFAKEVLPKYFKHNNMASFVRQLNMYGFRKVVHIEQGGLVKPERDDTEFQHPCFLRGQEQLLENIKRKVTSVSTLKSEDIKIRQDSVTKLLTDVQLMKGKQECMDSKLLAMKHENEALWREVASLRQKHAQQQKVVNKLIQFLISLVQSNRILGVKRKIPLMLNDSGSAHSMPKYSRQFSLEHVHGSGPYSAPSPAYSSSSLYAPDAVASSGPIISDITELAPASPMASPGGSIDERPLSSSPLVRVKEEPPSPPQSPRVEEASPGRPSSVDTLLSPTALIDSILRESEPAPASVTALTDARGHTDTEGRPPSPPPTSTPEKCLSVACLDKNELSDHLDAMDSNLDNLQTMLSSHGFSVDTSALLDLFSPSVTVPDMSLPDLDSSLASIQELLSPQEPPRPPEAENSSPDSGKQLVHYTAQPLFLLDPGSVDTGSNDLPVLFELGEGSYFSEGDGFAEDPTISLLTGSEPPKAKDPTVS
Sequence of ETV5 (P41161 whole entry): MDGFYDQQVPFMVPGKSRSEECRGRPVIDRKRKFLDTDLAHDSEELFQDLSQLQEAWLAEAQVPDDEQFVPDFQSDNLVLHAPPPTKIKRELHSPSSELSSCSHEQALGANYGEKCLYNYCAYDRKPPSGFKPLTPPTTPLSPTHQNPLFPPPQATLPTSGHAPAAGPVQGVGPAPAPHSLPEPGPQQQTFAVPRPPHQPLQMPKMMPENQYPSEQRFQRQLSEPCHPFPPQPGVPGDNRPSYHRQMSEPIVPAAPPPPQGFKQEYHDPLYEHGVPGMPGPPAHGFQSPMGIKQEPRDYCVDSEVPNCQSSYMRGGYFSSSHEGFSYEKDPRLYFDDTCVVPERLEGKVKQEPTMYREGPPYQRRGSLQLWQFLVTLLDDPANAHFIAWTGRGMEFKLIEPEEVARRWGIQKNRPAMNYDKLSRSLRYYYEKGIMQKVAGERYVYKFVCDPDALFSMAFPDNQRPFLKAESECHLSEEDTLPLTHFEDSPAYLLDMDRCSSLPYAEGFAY

In the case of TCCGCT, the binding signal with FEV is 2.51 fold enrichment (6-mer frequency, TF over GST control); with ETV5 it was 2.37 fold enrichment (6-mer frequency, TF over GST control); with HSF1, 1.51 fold enrichment (6-mer frequency, TF over GST control); with SPIC, 2.63 fold enrichment (6-mer frequency, TF over GST control); with ELF4, 2.13 fold enrichment (6-mer frequency, TF over GST control); with ELK4, 2.01 fold enrichment (6-mer frequency, TF over GST control). Moreover, the binding signal with ETV2 was 2.27 fold enrichment (6-mer frequency, TF over GST control); with ELF3, 2.15 fold enrichment (6-mer frequency, TF over GST control); with CRX, 1.84 fold enrichment (6-mer frequency, TF over GST control); in the assay with ETV1, 2.44 fold enrichment (6-mer frequency, TF over GST control); in the assay with ERF, 2.12 fold enrichment (6-mer frequency, TF over GST control); in the assay with ETV3L, 2.23 fold enrichment (6-mer frequency, TF over GST control). Moreover, the binding signal was 2.32 fold enrichment (6-mer frequency, TF over GST control) with ETS2; 2.51 fold enrichment (6-mer frequency, TF over GST control) in the assay with SPDEF; 2.07 fold enrichment (6-mer frequency, TF over GST control) in the assay with ETV7; 2.58 fold enrichment (6-mer frequency, TF over GST control) with ELF5; 2.44 fold enrichment (6-mer frequency, TF over GST control) with ETV3; 2.44 fold enrichment (6-mer frequency, TF over GST control) with ETV6.
